PubChem BioAssay (NCATS)
Inconclusive results are not listed. Unmarked numbers belong to inactive results. Calls come from the whole dose curve; as a rule, active = well fitted cell-killing curve with a large enough effect; inconclusive = small, poorly fitted or top-dose-only effect; inactive = no such curve, though single readings can be large or run the other way.

Assay: qHTS of pediatric cancer cell lines to identify multiple opportunities for drug repurposing: Primary screen for Rh30 cells (AID 1347107); note: nearly all actives have a fitted effect of over 75% in size
Conditions: Rh30 rhabdomyosarcoma viability, CellTiter-Glo luminescence, 48 h; series mostly up to 46 µM; activity change, negative = cytotoxic: at the top concentration
Outline: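 Cells (500-1,000/well) in growth media were settled 5 h at 37 degrees C, then given compounds for 48 h. Viability was read as CellTiter-Glo luminescence. Primary runs used MIPE at 11 points (0.78 nM-46 µM) and NPC at 8 points (0.59 nM-46 µM); follow-ups used 11 points.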
% is set by controls: 0 for no effect and ±100 for the full control effect.

Row | SMILES | activity change, negative = cytotoxic
1 | CCC(Cc1c(I)cc(I)c(N)c1I)C(=O)O (centres undefined) | 19.7%
2 | CN1CCN(C2=Nc3ccccc3Sc3ccc(Cl)cc32)CC1 | 7.53%
3 | O=C1c2cccc3c2[C@H](CCC3)CN1[C@@H]1CN2CCC1CC2 | 7.79%
4 | COc1ccc(CN(CCN(C)C)c2ncccn2)cc1 | 6.05%
5 | CCCCC(CC)CN1CN(CC(CC)CCCC)CC(C)(N)C1 (centres undefined) | -11%
6 | COc1cc(C(=S)N2CCOCC2)ccc1O | 0.146%
7 | CC(C)(C)NC[C@H](O)COc1cccc2c1CCCC2=O | -3.1%
8 | CCCCN=C(N)N=C(N)N | 8.06%
9 | CO[C@]12C[C@@H](COC(=O)c3cncc(Br)c3)CN(C)[C@@H]1Cc1cn(C)c3cccc2c13 | 9.67%
10 | Cc1cc(-c2ccccc2)nnc1NCCN1CCOCC1 | -4.8%
11 | CCc1nn(CCCN2CCN(c3cccc(Cl)c3)CC2)c(=O)n1CCOc1ccccc1 | 4.89%
12 | CC(C)(C)CC(C)(C)c1ccc(O)c(-n2nc3ccccc3n2)c1 | 14.2%
13 | Cl/C(=C\n1cncn1)c1ccc(Cl)cc1Cl | 17.9%
14 | CC(=O)N[C@@H](CCC(=O)O)C(=O)O | 29.1%
15 | Cc1cc(NS(=O)(=O)c2ccc(N)cc2)nc(C)n1 | 12.6%
16 | O=C(Nc1ccccc1)OCC(CN1CCCCC1)OC(=O)Nc1ccccc1 (centres undefined) | -9.51%
17 | Cc1cccc(C)c1NC(=O)c1ccccc1C(=O)O | 23.9%
18 | CN1CCN(CCC(=O)N2c3ccccc3Sc3ccc(C(F)(F)F)cc32)CC1 | 2.71%
19 | CC(=O)Nc1ccc(OCC(O)CNC(C)C)cc1 (centres undefined) | 10.6%
20 | NC(=O)C1(N2CCCCC2)CCN(CCCC(=O)c2ccc(F)cc2)CC1 | 19.8%

Row | SMILES | activity change, negative = cytotoxic
21 | O=S(c1cc(Cl)cc(Cl)c1O)c1cc(Cl)cc(Cl)c1O | 16.1%
22 | CN1CCC(OC(c2ccccc2)c2ccccc2)CC1 | 25.3%
23 | CC(C(=O)O)c1cccc(Oc2ccccc2)c1 (centres undefined) | 14.7%
24 | Oc1c(Cl)cc(Cl)c(Cl)c1Cc1c(O)c(Cl)cc(Cl)c1Cl | -16.5%
25 | NCc1ccccc1Sc1ccccc1CO | 16.1%
26 | CCN(CC)CCNc1ccc(CO)c2sc3ccccc3c(=O)c12 | 4.55%
27 | COc1ccc(C(=O)c2ccccc2O)c(O)c1 | 13.7%
28 | CN1CCC[C@@H]1CCO[C@](C)(c1ccccc1)c1ccc(Cl)cc1 | 6.97%
29 | CNCCCCOc1ccccc1Cc1ccccc1 | 5.38%
30 | O=C(N/N=C/c1ccc([N+](=O)[O-])o1)c1ccc(O)cc1 | 5.42%
31 | O=C1[C@H](CC[C@H](O)c2ccc(F)cc2)[C@@H](c2ccc(O)cc2)N1c1ccc(F)cc1 | 13.3%
32 | CCOC(=O)c1c(N)sc2c1CCN(Cc1ccccc1)C2 | 4.73%
33 | COc1cc(O)c(C(=O)c2ccccc2)cc1S(=O)(=O)O | 19.8%
34 | COc1ccc(/C=N/NC(=O)c2ccncc2)cc1OC | 6.62%
35 | O=C1OC(CN2CCOCC2)CN1/N=C/c1ccc([N+](=O)[O-])o1 (centres undefined) | 12.9%
36 | C#C[C@]1(OC(C)=O)CC[C@H]2[C@@H]3CCC4=C/C(=N/O)CC[C@@H]4[C@H]3CC[C@@]21CC | -6.27%
37 | CCC(C(=O)OCCOCCN(CC)CC)c1ccccc1 (centres undefined) | -0.467%
38 | CC(=O)Nc1ncc([N+](=O)[O-])s1 | 22.8%
39 | CCOC(=O)Nc1ccc2c(c1)N(C(=O)CCN1CCOCC1)c1ccccc1S2 | 7.04%
